Test results as given in PubChem BioAssay AID1347076 (National Center for Advancing Translational Sciences (NCATS), 2019).
In all, about 400,000 compounds went through this assay and about 13,000 (3.2%) were called active. Entries that show only a call come without a potency. Roughly 18% stayed inconclusive and do not appear here. Calls follow the shape of the dose curve; as a rule, active = well fitted cell-killing curve with a large enough effect; inconclusive = small, poorly fitted or top-dose-only effect, or effect the other way; inactive = flat fitted curve, though single readings scatter. For the sample, actives were picked, then their nearest neighbours and some compounds at random.
Potency is read from the fitted curve at half-maximal effect.

Assay: qHTS assay for MDR1-selective chemotherapeutics: Primary screen using the drug-selected MDR subline cells KB-V1; also: nearly all actives have a fitted effect of over 60% in size
Settings: KB-V1 MDR cells viability, CellTiter-Glo, 72 h; series mostly up to 46.1 µM
Summary of the method: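 Compound-treated KB-V1 multidrug-resistant cells, 72 h, 37 degrees C; viability by CellTiter-Glo. Fitted qHTS curves give the values.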
For `COC(C(=O)Nc1ccc(C(C)=O)cc1)c1ccccc1` (stereo not drawn), the Potency was “inactive”.
With `COc1ccc(NS(=O)(=O)c2ccc(C(=O)Nc3c(C)n(C)n(-c4ccccc4)c3=O)cc2)cc1` the Potency was “inactive”.
In the case of `C=CCSc1nc(Cc2ccc(Cl)cc2)nc2ccccc12`, the Potency is reported as 16.4 µM (active).
For `O=C1c2cccc(OCC(=O)N3N=C(c4cccs4)CC3c3ccc(F)cc3)c2CCN1Cc1ccccc1` (stereo not drawn), the Potency was 1.64 µM (active).
For `CN(c1ccccc1)S(=O)(=O)c1cccc(NC(=O)Cc2ccc(Cl)cc2)c1`, the Potency was 5.8 µM (active).
For `COC(=O)[C@]12CCCCC=C1N(Cc1ccco1)C(=O)[C@H](CC(=O)NCCCCc1ccccc1)C2`, the Potency was “inactive”.
With `CC(OC(=O)c1cccc(S(=O)(=O)N2CCOCC2)c1)C(=O)NCC1CCCCC1` (stereo not drawn) the Potency was “inactive”.
In the case of `O=C1OCCOC2CCCc3oc(-c4ccccc4)c1c32` (stereo not drawn), the Potency is reported as “inactive”.
With `Cn1c(CCN2CCN(c3ccccn3)CC2)nc2cc(NS(=O)(=O)c3ccc(F)cc3)ccc21` the Potency was “inactive”.
In the case of `CCOC(=O)c1cnc(SCC(=O)Nc2cccc(OC)c2)nc1N`, the Potency is reported as “inactive”.
In the case of `CC(C)Oc1ccc(CCc2n[nH]c(=S)n2Cc2ccccc2)cc1`, the Potency is reported as 16.4 µM (active).
For `C/C(COc1ccccc1)=N\NC(=O)c1nnn(-c2nonc2N)c1-c1ccc(C)cc1`, the Potency was “inactive”.
With `O=C(NNS(=O)(=O)c1ccc(Cl)cc1)C1CCN(Cc2ccccc2)CC1` the Potency was “inactive”.
With `CN(C)CCCOc1ccc(-c2ccc3nccn3c2)cn1` the Potency was “inactive”.
With `O=C(Nc1cc(F)ccc1F)c1ccc2c(=O)n3c(nc2c1)CCC3` the Potency was “inactive”.
For `CN1OC[C@@H]2CN(C(=O)c3ccc(-c4ccccc4)cc3)[C@H](c3ccc(-c4cccc(F)c4)cc3)C[C@@H]21`, the Potency was “inactive”.
In the case of `COc1ccc(-n2c(-c3ccc(Cl)cc3)n[nH]c2=S)c(OC)c1`, the Potency is reported as “inactive”.
For `CC(=O)C[C@@H]1OC[C@H](C)N1S(=O)(=O)c1ccc(C)cc1`, the Potency was “inactive”.
With `CCNS(=O)(=O)c1ccc(CCC(=O)N2CCN(c3cc(Cl)ccc3C)CC2)cc1` the Potency was 14.6 µM (active).
In the case of `Cn1c(NCc2cccnc2)nc2cc(-c3ccc(F)cc3)sc2c1=O`, the Potency is reported as “inactive”.
With `CC1(C(=O)Nc2ccc3c(c2)OCCO3)CN(S(C)(=O)=O)CC(=O)N1Cc1cccc(F)c1` (stereo not drawn) the Potency was “inactive”.
In the case of `CCCN(CCC)C(=O)Cn1c(=O)n(-c2ccc(Cl)cc2)c(=O)c2c3c(sc21)CCCCC3`, the Potency is reported as “inactive”.
With `O=S1(=O)N=C(Oc2cccc(Br)c2)c2ccccc21` the Potency was “inactive”.
In the case of `CCn1cc(C(=O)N(C)Cc2ccccc2)c(=O)c2cc(S(=O)(=O)N3CCCCCC3)ccc21`, the Potency is reported as “inactive”.
With `Cc1cc(O)ccc1-c1cc(C(=O)NCc2cc(C(F)(F)F)cc(C(F)(F)F)c2)[nH]n1` the Potency was “inactive”.
For `CC1CCN(C(=O)c2ccc(CSc3ccc(Cl)cc3)cc2)CC1`, the Potency was 18.4 µM (active).
With `COc1cccc(/C=C/C(=O)OCC(=O)N2CCN(c3ccccc3)CC2)c1` the Potency was “inactive”.
For `CCOCCCNC(=O)C(NC(=O)CNC(=O)c1ccccc1)c1ccc(C)cc1` (stereo not drawn), the Potency was “inactive”.
